The values below come from PubChem BioAssay.

Calls of active or inactive are those of the source. Unless noted, the rule behind the calls is not given here.

For experiment [1], the system named is XIP peptide (Xip251-270) binding. In words: small-molecule binders of XIP peptide, primary screen, biochemical, small-molecule microarray, fluorescence 635/667 nm, 0.1 µg/mL protein (AID 1182). Particulars: fluorescent protein binding, 635 nm, higher = more signal, called active from +8 up or from −8 down.
The test system of another experiment is XIP peptide (Xip251-270). In words: small-molecule binders of XIP peptide, primary screen, biochemical, small-molecule microarray, fluorescence 635/667 nm, 0.5 µg/mL protein (AID 1183). The settings on record: small-molecule microarray binding, fluorescence 635 nm; higher = more signal.
A short description of experiment [2]: Plasmodium falciparum growth inhibition, primary screen, strain 3D7, DAPI fluorescence, 100 nL (AID 1184).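 Note: parasites grown inside human red blood cells in medium with human serum.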 Particulars: P. falciparum 3D7 growth, 3 d, higher = more signal.
Experiment [3] deals with Homeobox protein Hox-A13 (Mus musculus) (UniProt Q62424). Kind of experiment: inhibitors of HoxA13-DNA binding, primary screen, biochemical, fluorescence polarization, labeled oligonucleotide (AID 1185). The settings on record: 15 min, higher = more signal, called active from +8 up or from −8 down. (In general: In fluorescence polarisation assays a small probe gives low polarisation when free and higher when bound to something large.)
Chain of Homeobox protein Hox-A13 (Mus musculus) (Q62424 whole entry, looked up): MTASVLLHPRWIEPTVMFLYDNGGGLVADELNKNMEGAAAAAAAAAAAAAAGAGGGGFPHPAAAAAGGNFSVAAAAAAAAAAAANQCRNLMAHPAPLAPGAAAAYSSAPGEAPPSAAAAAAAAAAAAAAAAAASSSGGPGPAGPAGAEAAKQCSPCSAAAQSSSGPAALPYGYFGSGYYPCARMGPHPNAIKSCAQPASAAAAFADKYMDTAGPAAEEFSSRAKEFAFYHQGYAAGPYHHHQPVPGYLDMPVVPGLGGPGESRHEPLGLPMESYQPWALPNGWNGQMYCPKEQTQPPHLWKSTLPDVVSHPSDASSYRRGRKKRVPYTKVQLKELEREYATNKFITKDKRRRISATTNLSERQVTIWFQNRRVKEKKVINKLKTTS

A short description of experiment [4]: inhibitors of hydroxyurea-induced Chk1 phosphorylation, primary screen, imaging, HeLa, phospho-Chk1 antibody, percent positive cells (AID 1186). Particulars: hydroxyurea-induced phospho-Chk1 immunofluorescence imaging, higher = more signal.
A short description of experiment [5]: inhibitors of hydroxyurea-induced Chk1 phosphorylation, primary screen, imaging, HeLa, phospho-Chk1 nuclear intensity (AID 1187). The settings on record: hydroxyurea-induced phospho-Chk1 immunofluorescence imaging, higher = more signal.

Turning to `CCN1C(=O)[C@H]2[C@H]3[C@H](O)[C@H](O)CC(=NO[C@@H]4O[C@H](CO)[C@@H](O)[C@H](O)[C@H]4O)[C@@H]3CC[C@H]2C1=O`, the composite z-score in experiment [1] is -0.232 (inactive); in the experiment with XIP peptide (Xip251-270) it was -0.321. The z-score was 1.82 in experiment [2] and -0.0696 (inactive) in experiment [3].

Consider `CCN1C(=O)[C@H]2[C@H]3[C@H](O)[C@H](O)CC(=NOCC=C(C)CCC=C(C)C)[C@H]3CC[C@H]2C1=O`, for which the figures for the composite z-score (in experiment [1]; in the experiment with XIP peptide (Xip251-270)) were 1.09 (inactive) and 0.762, respectively. Also, the figures for the z-score in experiment [2] and in experiment [3] were 1.97 and 0.0102 (inactive), respectively.

For the compound `O=C1[C@H]2[C@H]3[C@H](O)[C@H](O)CC(=NO[C@@H]4O[C@H](CO)[C@@H](O)[C@H](O)[C@H]4O)[C@H]3CC[C@H]2C(=O)N1C1CCCCC1`, the composite z-score in experiment [1] is 0.269 (inactive); in the experiment on XIP peptide (Xip251-270) it was 0.653. Further, the z-score is 0.418 in experiment [2] and -4.7 (inactive) in experiment [3].

In the case of `C[C@@H](c1ccccc1)N1C(=O)[C@H]2[C@H]3[C@H](O)[C@H](O)CC(=NOC[C@@H](O)COCc4ccco4)[C@@H]3CC[C@H]2C1=O`, the values for the composite z-score (in experiment [1]; with XIP peptide (Xip251-270)) were -0.201 (inactive) and -0.287, respectively. The z-score in experiment [2] is -0.842; in experiment [3], -1.25 (inactive).

Consider `COC(=O)CC=C[C@@H](C)[C@@H](C=NO[C@H](C)c1cn([C@@H]2COC[C@H]2O)nn1)OC`, for which the composite z-score in experiment [1] was -0.107 (inactive); with XIP peptide (Xip251-270), 0.446. The z-score was 0.354 in experiment [2] and 0.0624 (inactive) in experiment [3].

Regarding `O=C1O[C@@H](c2ccccc2)[C@@H](c2ccccc2)N2[C@@H](c3ccc(OCCO)cc3)[C@]3(C(=O)Nc4ccccc43)[C@@H](C(=O)N3CCN(c4ncccn4)CC3)[C@H]12`, the results for the composite z-score (in experiment [1]; in the experiment with XIP peptide (Xip251-270)) were 0.0629 (inactive) and 0.812, respectively. Moreover, the z-score was -2.11 in experiment [2], 1.84 (inactive) in experiment [3], 0.189 (inactive) in experiment [4] and 0.644 (inactive) in experiment [5].
